Bioassay records deposited in PubChem by National Center for Advancing Translational Sciences (NCATS).
Compounds with a hit are over-represented: about 1.4% of the library has one in this group of screens.
SARS PLpro yeast: inhibitors of SARS-CoV papain-like protease in yeast; S. cerevisiae expressing SARS-CoV PLpro, growth rescue; Potency, µM (highest dose often 32.9 µM), inactives show at the highest dose activity, positive = growth rescue, most hits filed as activators; 330,000 tested, 0.19% active; AID 485353; also: potency is read from the fitted curve at half-maximal effect; 0% is about no effect; nearly all actives have a fitted effect of over 55% in size
AmpC no deterg: AmpC beta-lactamase inhibition without detergent; P00811; AmpC nitrocefin hydrolysis, absorbance 480 nm, 0.0001% Triton; Potency, µM (titrated, usually from 57.1 µM), without a hit: at the highest dose activity change, negative = inhibition, actives largely listed as inhibitors; 330,000 tested, 0.52% active; active = well fitted curve in the direction sought with a large enough effect; inconclusive = small, poorly fitted or top-dose-only effect, or another doubt; inactive = no such curve, though single readings can be large; an effect the other way counts as inactive or inconclusive;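 also: potency is read from the fitted curve at half-maximal effect; plate controls were no compound for no effect and no enzyme for full effect; nearly all actives have a fitted effect of over 20% in size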
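AmpC (5.3 nM in the dispensed reagent) in 20 mM phosphate pH 7.0 with 0.01% (detergent screen) or 0.0001% Triton X-100 was preincubated with compounds for 15 min at room temperature. Nitrocefin was then added from an 800 uM solution, and hydrolysis was followed at 480 nm.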
Giardia FBPA inh: blocks Giardia fructose-bisphosphate aldolase activity; A8B2U2; Potency, µM (top dose mostly 59.6 µM), for the others: top-dose activity, negative = inhibition, actives largely listed as inhibitors; purified Giardia FBPA; 290,000 tested, 0.71% active; active = well fitted curve in the direction sought with a large enough effect; inconclusive = small, poorly fitted or top-dose-only effect, or another doubt; inactive = no such curve, though single readings can be large; an effect the other way counts as inactive or inconclusive; also: potency is read from the fitted curve at half-maximal effect; % is scaled to controls: 0 for no effect and ±100 for the full control effect; nearly all actives have a fitted effect of over 55% in size
Target sequence (A8B2U2 whole entry, looked up): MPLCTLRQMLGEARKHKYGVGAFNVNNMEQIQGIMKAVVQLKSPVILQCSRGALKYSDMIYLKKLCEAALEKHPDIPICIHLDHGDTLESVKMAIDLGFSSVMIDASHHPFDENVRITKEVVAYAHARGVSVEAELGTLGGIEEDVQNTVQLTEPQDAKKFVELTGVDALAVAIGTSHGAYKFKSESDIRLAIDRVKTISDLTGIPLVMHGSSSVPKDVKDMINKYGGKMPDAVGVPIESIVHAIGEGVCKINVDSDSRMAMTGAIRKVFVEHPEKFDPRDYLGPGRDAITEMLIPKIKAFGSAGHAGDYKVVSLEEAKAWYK
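40 nM FBPA preincubated 10 min at RT with compound (up to 57.5 uM final), then substrate plus GAPDH/TPI/NAD/arsenate coupling and diaphorase/resazurin added. Fluorescence read after 20 min at RT, 525/598 nm.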
AmpC detergent: blocks E. coli AmpC beta-lactamase in detergent assay | Potency, µM (doses to about 114 µM), inactives show at the top dose activity change, negative = inhibition, actives largely listed as inhibitors | P00811 | 370,000 tested, 0.041% active | AmpC hydrolysis of nitrocefin, absorbance 480 nm, 0.01% Triton; active = well fitted curve in the direction sought with a large enough effect; inconclusive = small, poorly fitted or top-dose-only effect, or another doubt; inactive = no such curve, though single readings can be large; an effect the other way counts as inactive or inconclusive;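 also: potency is read from the fitted curve at half-maximal effect; 0% = no-compound wells and -100% = no-enzyme wells; nearly all actives have a fitted effect of over 25% in size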
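20 mM phosphate pH 7.0 + 0.01% (detergent screen) or 0.0001% Triton X-100; 5.3 nM AmpC reagent; cpd preinc 15 min RT; nitrocefin (800 uM stock) to start; A480 q20 s × 4 min; Activity was normalised to no-enzyme and no-compound control wells.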
NS1 function inh: influenza NS1 inhibition | Potency, µM (series often up to 46.1 µM), for the others: at the highest dose activity, positive = more growth | AID 2326 | 270,000 tested, 0.4% active; also: potency is read from the fitted curve at half-maximal effect; actives are rising curves; nearly all actives have a fitted effect of over 50% in size
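Read-out: OD600 growth recovery of NS1-expressing budding yeast. Cells grown overnight at 30C in -URA glucose medium, washed, resuspended and diluted 1:100 in 2% galactose assay medium, pH 6.0. Same strain lacking NS1 served as positive control.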
NS1 inh valid: validation of influenza NS1 protein function inhibitors | shares compounds with NS1 function inh | influenza NS1 function cell assay, 15-point titration | activity change, negative = inhibition, % at 32.9 µM | 1,400 tested, under 10 active; also: 0% is about no effect
* hit, by the source's call; ? = inconclusive; . = not tested or not shown. Unless noted, calls follow the shape of the full dose curve.

SMILES	SARS PLpro yeast	AmpC no deterg	Giardia FBPA inh	AmpC detergent	NS1 function inh	NS1 inh valid
CC(=O)Nc1nc(-c2ccc3ccccc3c2)cs1	-1%	-37%	9%	-1%	-2%	.
Cc1ccn(C(=O)c2cc3ccccc3oc2=O)n1	13%	-3%	6%	-13%	-11%	.
C/C=C/COC(=O)c1[nH]c2c(c1C)C(=O)CC(c1ccc(N(C)C)cc1)C2 (stereo not given)	-16%	-6%	-21%	?	13µM*	?
CCOc1ccccc1CNC(=O)Cn1c(-c2ccccc2)cc(C(C)=O)c1C	.	.	.	-1%	.	.
Cn1cnnc1SCC(=O)Nc1ccccc1Sc1ccccc1	11%	22%	-4%	?	0.89µM*	-1
Cc1ccccc1CSc1nc2nc(C)c(Cc3ccccc3)c(C)n2n1	.	.	.	-1%	.	.
COc1ccc(S(=O)(=O)N2CCCCCC2)cc1C(=O)N(C)CC(=O)Nc1ccccc1Br	-1%	99%	.	-12%	.	.
COC(=O)CSc1nc2nc(C)cc(C)n2n1	10%	.	0%	-10%	?	.
CCOc1ccc(NC(=O)CCS(=O)(=O)c2ccc3c(c2)CCCN3C(C)=O)cc1	15%	22%	5%	0%	11µM*	11
COc1ccc(CCNCc2c(OC)ccc3ccccc23)cc1	-1%	17%	-23%	-2%	-7%	.
COc1ccc(CC(=O)N(C)Cc2ccc(C(C)(C)C)cc2)cc1S(=O)(=O)N1CCOCC1	0%	-30%	.	1%	21%	.
COc1ccc(CN2CCCCCC2)cc1	1%	-16%	-21%	?	-10%	.
COc1ccc(-c2[nH]c3ccccc3c2SCCNC(=O)c2cc3ccccc3oc2=O)cc1	7%	-35%	-2%	-6%	10µM*	2
COc1ccccc1CN1C(=O)C2CC=CCC2C1=O (stereo not given)	7%	-9%	1%	8%	-19%	.
CN(C)S(=O)(=O)c1ccc(Cl)c(NC(=O)COC(=O)/C=C/c2ccc(S(=O)(=O)N3CCOCC3)cc2)c1	11%	33%	4%	-5%	20µM*	?
Cc1c(NC(=O)C2CCCN2S(=O)(=O)c2ccccc2)c(=O)n(-c2ccccc2)n1C (stereo not given)	1%	-5%	1%	-3%	7.1µM*	-10
CCn1nc(C(=O)OCc2cccc(S(=O)(=O)N(C)C)c2)c2ccccc2c1=O	1%	-9%	2%	-3%	?	?
COc1ccc(C(=O)Oc2cc(/C=N/NC(N)=S)ccc2OC)cc1	?	-54%	.	?	8.9µM*	-39
Cc1cc(NC(=O)CCC(=O)N(CC(=O)NC2CCCC2)c2cccc(F)c2)no1	3%	16%	4%	2%	?	-7
Cc1cnn(-c2cc(N/N=C/c3ccccc3Cl)ncn2)c1	3%	23%	11%	7%	14µM*	-14
COc1cc(Cl)ccc1OCc1cc(C(=O)N2CCCCC2c2cccnc2)no1 (stereo not given)	-48%	81%	-11%	?	3.2µM*	?
CCN1C(=O)[C@@H]2[C@@H](c3ccc(-c4ccc(F)cc4)c(OC)c3)N3CCC[C@@]3(C(=O)OC)[C@@H]2C1=O	-5%	276%	.	.	.	.
O=C(/C=C/C(=O)Oc1ccccc1C(=O)O)Oc1ccccc1C(=O)O	.	.	-2%	.	.	.
CCc1ccc(NC(=O)CNC(=O)Cn2ccc3ccccc3c2=O)cc1	8%	-6%	8%	5%	8%	.
O=C(CSc1nc2[nH]ncc2c(=O)[nH]1)Nc1ccc(OC(F)(F)F)cc1	.	-19%	.	?	.	.
COc1ccc(C2=NCC(=O)N(CC(=O)NCc3ccco3)c3sc4c(c32)CCCC4)cc1OC	-1%	109%	2%	2%	-30%	.
COc1ccc(C(=O)N2CCN(c3ccccn3)CC2)cc1	-3%	-5%	3%	?	-1%	.
COc1cc(C(=O)N/N=C/c2ccc3c(c2)c2ccccc2n3C)ccc1O	0%	-26%	1%	-13%	-9%	.
